The first assay relates to LXRb homodimer (NR concentration 270 nM). The assay can be described thus: PBM binding z-score (relative to random genomic background probes); higher = stronger binding; sequences stand for … in GC…GCGATTGACAGCGTAGAATGAAGG
The method in brief:
(§1)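 Custom Agilent 4×180K protein-binding microarrays carried double-stranded probes, each with a 34-nt variable region. These regions held direct-repeat seeds, single-nucleotide variants, half-site ablations and random human genomic background sequences. Ligand-free nuclear receptor dimers were incubated on the arrays for 1 h, antibodies against each partner (one per run) detected binding, and scanned fluorescence was regression-normalized. Binding z-scores take the random background probes as reference.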
Turning to GCATATAGGTAATACAAGGTAAAAGTCCGATTGT, the PBM binding z-score is -0.093.
Same read-out and setting: the figure for ACTCGGAGGAGAAAGGTCAGAGCTACGCCAGTGA is -0.215; for CCTTACTGGTCACTGACAGGTTATAGCATTTGGA it is 0.49; for ATCTCTAGGGAAAAGTTCAGTGAATCCCGAGGAT it is 0.328.
Same read-out and setting: the value for TCACGGAGGACACGAAGGTCAGAGCTTTCCAGAG was -1.12; that for CGTACTAGGTCAGAACAGGACAGTGAAGGATGAT was -0.0494.
On the same count and under the same terms, the figure for CGAACTAGGTTAAGGACAGTGAATCTCCGCACGC is -0.661; for TCAGACAGGTGAAGGTAACTCTGGTACGCAGTCG it is -0.229; for TAGCCTAGATCATGCGGGCCAGTATAGTGTCGGC it is -0.772.
Regarding AATACAGGGTCATCGTAGGCAAGAGTACGCACAG, the PBM binding z-score was determined as 1.4.
The same measure, in the same setting: the value for ATCTCTAGGTCAGACTCAGTTCAGTGAAGAACGC was 2; that for CCAGACAGGTGAGTAGGTAACTCAGCCTCGATTA was -0.401.
Take TCTGCTAGCTCAGTTGGTCAGCTAACGAGCTGCC: the PBM binding z-score is -0.714.
On to CTACCAAGGTGAACAAGCTCGTTGATTACTATTC, for which the PBM binding z-score was -0.421.
As for CCGATTGGGGCAGAAAGGTTACCATACCATCCGG, the PBM binding z-score is -0.598.
ATATGTAGATTACATCCGGGTCATTCAGGCTATG displayed a PBM binding z-score of 0.664.
On the same count and under the same terms, the figure for CCTCGGAGGACATAAGGTCAGAGCTGTCCGCTTT is -0.328.
The same measure, in the same setting: the value for TCTTGTAGATCAAGCTGGTTAAGAAAGCCTGAGT was -0.299.
Still for that read-out and setting: the figure for AGAATGAGTTTAAGATCAGGGAAACAGAATACAT is -0.243.
Sequence ATACCAAGGTGATCGTGAGGTCGTTGAGACTAAC returned a PBM binding z-score of 0.251.
On to GCTCGGAGGACATGGTCAGAGCTTTGTCCGTAGA, for which the PBM binding z-score was -1.56.
On to CCGAGTAGGTTATGGGGCATACAGGCAACGGTGA, for which the PBM binding z-score is -0.226.
In the case of CGTCCAAGGTCAAAGGTCAGTTAAGAGATGACGG, the PBM binding z-score was determined as 2.51.
Same read-out and setting: the value for CTAGCAAGGTGAACAAGGTCGTTGATTACTATTC was -1.03; that for ACAGACAGGTGATGATGGTAACTCAGGCTATCAT was -0.2.
The sequence CAAACTAGGTCACAGAGGTCCAAGTCCGTGCGTA showed a PBM binding z-score of 0.233.
On the same count and under the same terms, the figure for TAGCCTTGGTCATGCGGGCCAGTATAGTGTCGGC is -0.961.
On to CCAGACAGGTGAATGGTAACTCAGTCTGGTACGC, for which the PBM binding z-score is -0.723.
GCTGATAGGTCAACTGATGGTCAGCTAAAGCTCG came in with a PBM binding z-score of 0.283.
Take AGAACGAGGGCCCGCTGAGTTGATAGCAGAGTAG: the PBM binding z-score is -1.19.
Sequence ATATGTAGGTTACGGGTCATTCAGGTTGGTTCGC yielded a PBM binding z-score of 0.71.
The same measure, in the same setting: the value for CCTCCAAGGTCAATGCTAGGTCAGTGAAAGCATT was 1.02; that for CCTCGGAGGAAAGAAGGTCAGAGCTGTCCGCTTT was -0.651; that for ACTACCAGGCCAAGGGTCACTCAAGATTAGTCCG was 0.443.
Consider CCGACTGGGGCATAAGGTTAGCATAAGCCAGCCC, for which the PBM binding z-score is -1.19.
The same measure, in the same setting: the figure for TCTTGTAGATCAAAGGTTAAGATAGCCGAAGCCT is 0.104; for ACTATTTGGTCAGCTGAGGTCACACACAATTCGG it is 1.88.
On the same count and under the same terms, the value for CGTTAAAGTTCAACTAAGGTAACGTAAAGCACGC was 1.89; that for AGTCAATGTTCACTAGGTAACGTAAGATTCAGCT was -0.147.
In turn, AGTCAAAGTTCACTAGTTAACGTAAGATTCAGCT showed a PBM binding z-score of 1.03.

The subject of a further assay is PPARa:RXRa (NR concentration 270 nM, RXRa partner concentration 90 nM). Described as above. The method in brief: as §1
As for GCATATAGGTAATACAAGGTAAAAGTCCGATTGT, the PBM binding z-score came out at 0.669.
Regarding ACTCGGAGGAGAAAGGTCAGAGCTACGCCAGTGA, the PBM binding z-score amounted to 3.8.
On the same count and under the same terms, the value for CCTTACTGGTCACTGACAGGTTATAGCATTTGGA was 0.699; that for ATCTCTAGGGAAAAGTTCAGTGAATCCCGAGGAT was 2.67; that for TCACGGAGGACACGAAGGTCAGAGCTTTCCAGAG was 1.99.
As for CGTACTAGGTCAGAACAGGACAGTGAAGGATGAT, the PBM binding z-score is 2.29.
In turn, CGAACTAGGTTAAGGACAGTGAATCTCCGCACGC displayed a PBM binding z-score of 2.14.
Same read-out and setting: the figure for TCAGACAGGTGAAGGTAACTCTGGTACGCAGTCG is 1.23.
Take TAGCCTAGATCATGCGGGCCAGTATAGTGTCGGC: the PBM binding z-score is -0.834.
Take AATACAGGGTCATCGTAGGCAAGAGTACGCACAG: the PBM binding z-score came to 5.83.
The same measure, in the same setting: the figure for ATCTCTAGGTCAGACTCAGTTCAGTGAAGAACGC is 2.7.
Same read-out and setting: the figure for CCAGACAGGTGAGTAGGTAACTCAGCCTCGATTA is 0.695.
On the same count and under the same terms, the value for TCTGCTAGCTCAGTTGGTCAGCTAACGAGCTGCC was -0.45.
On to CTACCAAGGTGAACAAGCTCGTTGATTACTATTC, for which the PBM binding z-score was 0.984.
In turn, CCGATTGGGGCAGAAAGGTTACCATACCATCCGG returned a PBM binding z-score of 2.22.
Same read-out and setting: the value for ATATGTAGATTACATCCGGGTCATTCAGGCTATG was 2.51; that for CCTCGGAGGACATAAGGTCAGAGCTGTCCGCTTT was 2.45; that for TCTTGTAGATCAAGCTGGTTAAGAAAGCCTGAGT was 0.383.
Still for that read-out and setting: the figure for AGAATGAGTTTAAGATCAGGGAAACAGAATACAT is -0.0432; for ATACCAAGGTGATCGTGAGGTCGTTGAGACTAAC it is 1.55; for GCTCGGAGGACATGGTCAGAGCTTTGTCCGTAGA it is -0.666.
CCGAGTAGGTTATGGGGCATACAGGCAACGGTGA yielded a PBM binding z-score of 2.3.
As for CGTCCAAGGTCAAAGGTCAGTTAAGAGATGACGG, the PBM binding z-score stood at 7.44.
As for CTAGCAAGGTGAACAAGGTCGTTGATTACTATTC, the PBM binding z-score amounted to 2.39.
For ACAGACAGGTGATGATGGTAACTCAGGCTATCAT, the PBM binding z-score is -0.0535.
Consider CAAACTAGGTCACAGAGGTCCAAGTCCGTGCGTA, for which the PBM binding z-score came out at 5.18.
Same read-out and setting: the value for TAGCCTTGGTCATGCGGGCCAGTATAGTGTCGGC was -0.707.
CCAGACAGGTGAATGGTAACTCAGTCTGGTACGC yielded a PBM binding z-score of 0.129.
Still for that read-out and setting: the value for GCTGATAGGTCAACTGATGGTCAGCTAAAGCTCG was 4.84.
Still for that read-out and setting: the figure for AGAACGAGGGCCCGCTGAGTTGATAGCAGAGTAG is -1.78.
The same measure, in the same setting: the figure for ATATGTAGGTTACGGGTCATTCAGGTTGGTTCGC is 5.56; for CCTCCAAGGTCAATGCTAGGTCAGTGAAAGCATT it is 5.22.
CCTCGGAGGAAAGAAGGTCAGAGCTGTCCGCTTT had a PBM binding z-score of 2.01.
The sequence ACTACCAGGCCAAGGGTCACTCAAGATTAGTCCG gave a PBM binding z-score of 5.06.
The same measure, in the same setting: the figure for CCGACTGGGGCATAAGGTTAGCATAAGCCAGCCC is 1.04; for TCTTGTAGATCAAAGGTTAAGATAGCCGAAGCCT it is 4.83; for ACTATTTGGTCAGCTGAGGTCACACACAATTCGG it is 3.9.
Same read-out and setting: the value for CGTTAAAGTTCAACTAAGGTAACGTAAAGCACGC was 4.8; that for AGTCAATGTTCACTAGGTAACGTAAGATTCAGCT was 0.363; that for AGTCAAAGTTCACTAGTTAACGTAAGATTCAGCT was 4.06.

For the origin of these results see the supplement of paper PMC6555819.
